Active and inactive are the calls of the source. Where a call stands in place of a potency, no number is given. The call rests on the fitted dose curve.

This experiment in a line: G protein-coupled receptor (GPCR) small molecule agonists, calcium flux assay: HEK293 wild type cell line counter screen (AID 1920065). The settings on record: HEK293 WT calcium flux, fluorescence, agonist mode; series mostly up to 57.6 µM. From the text: U.S. Tox21 Program National Center for Advancing Translational Sciences [NCATS] Division of Preclinical Innovation [DPI] U.S. Environmental Protection Agency [EPA] National Institutes of Environmental Health Sciences [NIEHS] National Toxicology Program [NTP] U.S. Food and Drug Administration [FDA] Assay overview: The increased intracellular calcium release that occurred upon G protein-coupled receptor (GPCR) activation led to the frequent use of calcium flux assays to detect GPCR activation. For the purpose of studying and screening compounds that may activate GPCR, receptor-overexpressing models were typically generated using Hek293 wild-type (WT) cells. In order to eliminate the compounds that may have induced calcium release for non-specific activation, a counter-assay utilizing calcium flux on Hek293 WT cells was performed. The data were formulated in order to serve as a control for any calcium flux detection utilizing Hek293 cells with either GPCR overexpression or gene modification. The procurement of Hek293 WT cells from ATCC. Fluorescence intensity can be utilized to determine the activation of the compound in a calcium flux assay. As a counter control, this cell line was utilized to screen the Tox21 10K compound library.
Assay Protocol Summary: Hek293 cells were dispensed at 1500cells/4uL/well in 1536-well black wall/clear bottom plates using a multidrop dispenser. After the assay plates were incubated at a 37 C/5% CO2 incubator for 18 hours, 4 uL of Calcium Dye Solution was added to each well. The plates were incubated at 37 C for 1 hour. For agonist mode, 23 nL of compounds dissolved in DMSO, positive control (ATP) or DMSO only was transferred to the assay plate by a pin tool station. The fluorescence intensity in the plates was measured using FDSS 7000EX kinetic plate reader with a filter set of Ex/Em=480/540 for 3 min at 1 sec intervals. Each test compound was measured at 15 concentrations and in triplicates.
A general note: A change in cytosolic calcium serves as a functional read-out for many receptors and channels.
Take `CCCCN(CCCC)N=O`: the Potency result was “inactive”. As to `CCCCCCCCCCCCCCCCn1cc[n+](C)c1`, the Potency result is “inactive”. Still for that read-out and setting: the entry for `FC(F)(F)c1ccc(Cl)cc1` is “inactive”.

For `CC(C)(C)C(O)(CCc1ccc(Cl)cc1)Cn1cncn1` (stereo not given), the Potency result was “inactive”.

`O=Cc1ccccc1`: the Potency result was “inactive”.

`NC(=O)CCl`: the Potency result was “inactive”. For the molecule `O=P(OCCCl)(OCCCl)OCCCl`, the Potency entry is “inactive”.

In the case of `CCCCOC(=O)COC(=O)c1ccccc1C(=O)OCCCC`, the Potency result was “inactive”. Same read-out and setting: the value for `CCC(=O)C(CC(C)N(C)C)(c1ccccc1)c1ccccc1` (stereo not given) was “inactive”; that for `Nc1ccccc1C(=O)OCC(O)CO` (stereo not given) was “inactive”; that for `NC(=S)c1c(Cl)cccc1Cl` was “inactive”. `CN(C)C(=S)S`: the Potency result was “inactive”.

As for `CCCCCCCCCl`, the Potency entry is “inactive”. On to `C[C@H]1C(=O)O[C@@H]2CCN3CC=C(COC(=O)[C@](C)(O)[C@]1(C)O)[C@H]23`, for which the Potency entry was “inactive”.

On to `CC1CN1` (stereo not given), for which the Potency result was “inactive”. With `C[C@]1(O)CC[C@H]2[C@@H]3CCC4=CC(=O)CC[C@]4(C)[C@@]3(F)[C@@H](O)C[C@@]21C`, the Potency result was “inactive”. As to `CC(C)(C1CCC(O)CC1)C1CCC(O)CC1` (stereo not given), the Potency result was “inactive”.

On to `CN(C)CCc1c[nH]c2cccc(OP(=O)(O)O)c12`, for which the Potency result is “inactive”. Still for that read-out and setting: the entry for `O=C(Nc1ccc(Br)cc1)c1cc(Br)cc(Br)c1O` is “inactive”; for `CC[n+]1c(-c2ccccc2)c2cc(N)ccc2c2ccc(N)cc21` it is “inactive”. Consider `CO[C@@H]1[C@H](OC(=O)NC(=O)CCl)CC[C@]2(CO2)[C@H]1[C@@]1(C)O[C@@H]1CC=C(C)C`, for which the activation is 2.6% [at 11.8 µM] (inactive). Consider `c1cc2c(c(N3CCNCC3)c1)OCCO2`, for which the Potency result is “inactive”. As to `Cc1ccc2c(c1N)C(=O)c1ccccc1C2=O`, the Potency result is “inactive”. Same read-out and setting: the entry for `ClC(Cl)c1ccccc1` is “inactive”; for `Cc1cccc(N)c1N` it is “inactive”; for `c1ccc(P(c2ccccc2)c2ccccc2)cc1` it is “inactive”.

For `OCC(Cl)CCl` (stereo not given), the Potency entry is “inactive”. Same read-out and setting: the entry for `CC(C)N(C(=O)SCC(Cl)=C(Cl)Cl)C(C)C` is “inactive”; for `Nc1ccc(-c2ccc(N)c(Cl)c2)cc1Cl` it is “inactive”.

As for `CN(N=O)c1ccccc1`, the Potency entry is “inactive”. For `C=C(C)C#N`, the Potency entry was “inactive”. Still for that read-out and setting: the entry for `CCCCC(CC)COC(=O)Cl` (stereo not given) is “inactive”; for `O=C(O)c1ccccn1` it is “inactive”; for `CC(C)c1ccc(OP(=O)(Oc2ccc(C(C)C)cc2)Oc2ccc(C(C)C)cc2)cc1` it is “inactive”. On the same count and under the same terms, the value for `O=C/C(Cl)=C(/Cl)C(=O)O` was “inactive”; that for `Nc1cccc(Cl)c1` was “inactive”; that for `N#Cc1cc([N+](=O)[O-])ccc1N` was “inactive”.

For `Clc1ccc(C(Cl)(Cl)Cl)cc1`, the Potency result is “inactive”. In the case of `CCNc1nc(Cl)nc(NC(C)(C)C#N)n1`, the Potency entry was “inactive”. As for `O=[N+]([O-])c1ccc(CBr)cc1`, the Potency result was “inactive”.

For the origin of these results see PubChem BioAssay (Tox21).
